Results: PubChem BioAssay (NCATS)
Results filed as inconclusive are left out. A number with no mark means an inactive call. Calls of active or inactive are those of the source. The call rests on the fitted dose curve; in most records, active means well fitted inhibition curve with a large enough effect; inconclusive means small, poorly fitted or top-dose-only effect; inactive means flat fitted curve, though single readings scatter.

Assay: P-glycoprotein substrates identified in KB-8-5-11 adenocarcinoma cell line, qHTS therapeutic library screen (AID 1346987); further: nearly all actives have a fitted effect of over 65% in size
Details: KB-8-5-11 (P-gp overexpressing) viability, CellTiter-Glo, 72 h; series mostly up to 44.5 µM; activity change, negative = cytotoxicity: at the top concentration
Method in brief: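 In this qHTS, P-gp-rich KB-8-5-11 cells received library compounds across a concentration range. Viability was quantified by luminescence after 72 h at 37 degree C.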
On the % scale 0 is the no-effect control and ±100 the full control effect.

| SMILES | activity change, negative = cytotoxicity | outcome |
| --- | --- | --- |
| COc1cccc(C(=O)NCCNc2nc3cc(C)cc(C)c3cc2C#N)c1 | -23.7% |  |
| CC(=O)OC1(C)CC(O)C2(O)C=COC(OC3OC(CO)C(O)C(O)C3O)C12 (configuration not stated) |  | inactive [at 17.3 µM] |
| CCOc1nc2c(N)ncnc2n1CC |  | inactive |
| CC1=CC(=O)CC(C)(C)C1CO[C@@H]1O[C@H](CO)[C@@H](O)[C@H](O)[C@H]1O (some centres not stated) | 4.77% |  |
| C[C@]1(O)CC[C@@H]2C(C(=O)O)=CO[C@@H](O[C@@H]3O[C@H](CO)[C@@H](O)[C@H](O)[C@H]3O)[C@@H]21 | 8.38% |  |
| CCOC(=O)COc1ccc2c(c1)C[C@@H](NC[C@H](O)c1cccc(Cl)c1)CC2 | 4.51% |  |
| CC1(C(=O)O)CCCC2(C)C3CCC4CC3(CCC12)CC4C(=O)O (configuration not stated) |  | inactive |
| CC(C)=C1C[C@@]2(C)C(=CC1=O)CC[C@@H](O)[C@@H]2C | -2.24% |  |
| CCCCS(=O)(=O)NC(Cc1ccc(OCCCCC2CCNCC2)cc1)C(=O)O (configuration not stated) | 0.242% |  |
| O=C(C[C@@H]1C(C(=O)O)=CO[C@@H](O[C@@H]2O[C@H](CO)[C@@H](O)[C@H](O)[C@H]2O)/C1=C\CO)OCCc1ccc(O)c(O)c1 |  | inactive [at 17.3 µM] |
| COC1CC(O[C@H]2CC[C@@]3(C)C(=CC[C@]4(O)C3[C@H](O)[C@@H](O)[C@]3(C)[C@@H]([C@H](C)O)CC[C@@]34O)C2)OC(C)C1OC1CC(OC)C(OC2CC(OC)C(OC3OC(C)C(OC4OC(CO)C(O)C(O)C4O)C(OC)C3O)C(C)O2)C(C)O1 (some centres not stated) | 0.732% [at 9.29 µM] |  |
| COc1cc(/C=C/C(=O)OC[C@H]2O[C@@H](OC3OC=C(C(=O)O)C4C(O)CC(C)(O)C34)[C@H](O)[C@@H](O)[C@@H]2O)cc(OC)c1O (some centres not stated) |  | inactive [at 17.3 µM] |
